Values joined by “and” are separate entries in the source; they are usually repeats but may differ in a detail not shown here. Equal entries are not always repeated. Some compounds were tested as several samples or in several runs, with calls that do not always agree. Active and inactive are the calls of the source. Rule for the calls: active = hit-call score of the fitted dose curve at least 0.9, where 1 is the maximum; inactive = score below 0.9.
Columns and labels:
[1] = read-out: TIMP metallopeptidase inhibitor 2 (TIMP2), TIMP2 (gene 7077); test: BSK_KF3CT_TIMP2: BioMAP Diversity Plus: KF3CT Assay for TIMP metallopeptidase inhibitor 2 (TIMP2) Biomarker Activity (AID 2283071); settings: primary human keratinocytes with fibroblasts; actives raise or lower the signal
Method in brief: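 Cells: human keratinocytes co-cultured with foreskin fibroblasts. Treat with chemical, 24 h. Measure TIMP-2 by ELISA; fit curves bidirectionally vs DMSO baseline.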

[2] = read-out: Transforming growth factor beta 1 (TGFb1), TGFB1 (gene 7040); test: BSK_KF3CT_TGFb1: BioMAP Diversity Plus: KF3CT Assay for Transforming growth factor beta 1 (TGFb1) Biomarker Activity (AID 2283072); settings: primary human keratinocytes with fibroblasts; actives raise or lower the signal
Method in brief: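 Primary human skin cells (keratinocytes, foreskin fibroblasts) were co-cultured, exposed to test chemical and sampled at 24 h. TGF-b1 levels were measured by ELISA and fitted bidirectionally relative to DMSO.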

[3] = read-out: C-C motif chemokine 2 (Homo sapiens) (UniProt P13500); test: BSK_KF3CT_MCP1: BioMAP Diversity Plus: KF3CT Assay for Monocyte Chemoattractant Protein 1 (MCP1/CCL2) Biomarker Activity (AID 2283073); settings: primary human keratinocytes with fibroblasts; actives raise or lower the signal
Method in brief: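 Human keratinocyte–foreskin fibroblast co-culture; MCP-1 measured by ELISA 24 h after dosing. Bidirectional fit vs DMSO; cytotoxicity tracked by SRB total protein in parallel cultures.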

[4] = read-out: Matrix Metallopeptidase 9 (MMP9), MMP9 (gene 4318); test: BSK_KF3CT_MMP9: BioMAP Diversity Plus: KF3CT Assay for Matrix Metallopeptidase 9 (MMP9) Biomarker Activity (AID 2283074); settings: primary human keratinocytes with fibroblasts; actives raise or lower the signal;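 for AC50: MMP9 protein level quantified by ELISA in the co-culture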
Method in brief: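 Human keratinocyte and foreskin fibroblast co-culture exposed to chemicals for 24 h; MMP9 biomarker measured by ELISA, bidirectional fitting relative to DMSO; cytotoxicity tracked by SRB total protein staining in parallel cultures.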

[5] = read-out: CD40, CD40 (gene 958); test: BSK_LPS_CD40: BioMAP Diversity Plus: LPS Assay for CD40 Biomarker Activity (AID 2283076); settings: primary human HUVEC with PBMC; actives raise or lower the signal
Method in brief: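 HUVEC plus PBMC co-culture stimulated with LPS; CD40 quantified by ELISA 24 h after compound dosing. Fitting was bidirectional relative to DMSO. SRB staining of parallel cultures flagged overt cytotoxicity.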

[6] = read-out: E-selectin (Homo sapiens) (UniProt P16581); test: BSK_LPS_Eselectin: BioMAP Diversity Plus: LPS Assay for Eselectin Biomarker Activity (AID 2283077); settings: primary human HUVEC with PBMC; actives raise or lower the signal
Method in brief: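 Human umbilical vein endothelial cells co-cultured with PBMC under LPS stimulation; cell-surface E-selectin measured by ELISA 24 h after dosing. Change in either direction versus DMSO, with SRB total-protein staining in parallel cultures for cytotoxicity.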

[7] = read-out: Interleukin-8 (IL8), CXCL8 (gene 3576); test: BSK_LPS_IL8: BioMAP Diversity Plus: LPS Assay for Interleukin-8 (IL8) Biomarker Activity (AID 2283078); settings: primary human HUVEC with PBMC; actives raise or lower the signal
Method in brief: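 Human umbilical vein endothelial cells co-cultured with PBMC, LPS-stimulated, exposed to compound for 24 h. IL-8 quantified by ELISA; fitted in both directions against DMSO, with SRB total-protein staining of parallel cultures for cytotoxicity.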

[8] = read-out: Interleukin-1 alpha (IL1a), IL1A (gene 3552); test: BSK_LPS_IL1a: BioMAP Diversity Plus: LPS Assay for Interleukin-1 alpha (IL1a) Biomarker Activity (AID 2283080); settings: primary human HUVEC with PBMC; actives raise or lower the signal
Method in brief: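 Human umbilical vein endothelial cells co-cultured with PBMC and stimulated with LPS; IL-1a measured by ELISA 24 h after dosing. Bidirectional fitting against DMSO; cytotoxicity checked by SRB staining in parallel cultures.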

[9] = read-out: urokinase plasminogen activator (uPA), PLAU (gene 5328); test: BSK_KF3CT_uPA: BioMAP Diversity Plus: KF3CT Assay for urokinase plasminogen activator (uPA) Biomarker Activity (AID 2283075); settings: primary human keratinocytes with fibroblasts; actives raise or lower the signal
Method in brief: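 Primary human keratinocyte/foreskin fibroblast co-culture exposed to chemical; uPA measured by ELISA at 24 h. Bidirectional fit versus DMSO, with parallel SRB total-protein staining for cytotoxicity.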

[10] = BSK_LPS_SRB: Viability Assessment in the BioMAP Diversity Plus: LPS Assay (AID 2283079); settings: primary human HUVEC with PBMC;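 note: total protein by sulforhodamine B absorbance as a cytotoxicity measure; measured one day after compound addition; fitted in both directions against DMSO so loss or gain of signal counts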
Method in brief: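 Co-culture of human umbilical vein endothelial cells and PBMC, read 24 h after dosing. Total protein by 0.1% SRB staining after 10% TCA fixation, absorbance at 560 nm; bidirectional fit against DMSO.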

Measured: AC50

Sequence of E-selectin (Homo sapiens) (P16581 whole entry, looked up): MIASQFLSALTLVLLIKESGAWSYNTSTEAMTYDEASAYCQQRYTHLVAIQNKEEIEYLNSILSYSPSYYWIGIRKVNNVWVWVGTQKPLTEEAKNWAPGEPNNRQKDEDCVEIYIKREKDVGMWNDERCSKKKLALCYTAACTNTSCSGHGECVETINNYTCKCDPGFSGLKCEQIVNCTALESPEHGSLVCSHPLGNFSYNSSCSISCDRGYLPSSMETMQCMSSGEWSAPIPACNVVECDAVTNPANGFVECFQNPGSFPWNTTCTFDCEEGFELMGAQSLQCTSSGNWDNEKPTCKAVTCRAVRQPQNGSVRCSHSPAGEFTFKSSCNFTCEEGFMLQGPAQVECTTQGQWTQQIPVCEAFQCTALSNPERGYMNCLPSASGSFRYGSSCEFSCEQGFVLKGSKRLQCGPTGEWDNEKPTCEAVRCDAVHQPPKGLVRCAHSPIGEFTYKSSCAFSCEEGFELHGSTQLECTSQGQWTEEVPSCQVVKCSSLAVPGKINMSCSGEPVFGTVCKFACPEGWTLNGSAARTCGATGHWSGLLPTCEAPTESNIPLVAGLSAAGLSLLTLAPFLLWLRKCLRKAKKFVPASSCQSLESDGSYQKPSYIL

O=C1c2ccccc2C(=O)N1SC(Cl)(Cl)Cl
inactive: [1] | [2] | [3] | [4] | [5] | [6] | [7] | [8]

CC(C)(C)C(O)C(Oc1ccc(Cl)cc1)n1cncn1 (stereo unspecified)
inactive: [2] | [3] | [4] | [9] | [5] | [6] | [7] | [8]

CCC(C)(C)C(=O)OC1=C(c2ccc(Cl)cc2Cl)C(=O)OC12CCCCC2
active: [1] 28 µM | [2] 31 µM | [3] 31.4 µM | [4] 20 µM | [5] 10.5 µM | [6] 25.3 µM | [7] 32.6 µM | [8] 36.5 µM

O=C(O)COc1ccc(Cl)cc1Cl
inactive: [2] | [3] | [4] | [9] | [5] | [6] | [7] | [8]

CNC(=O)Oc1ccccc1OC(C)C
inactive: [2] | [4] | [9] | [5] | [6] | [7] | [8]
active: [3] 0.147 µM

CC(C)OC(=O)Nc1cccc(Cl)c1
active: [10] 3.97 µM
inactive: [2] | [3] | [4] | [5] | [6] | [7] | [8]

CNC(=O)/C=C(\C)OP(=O)(OC)OC
inactive: [1] | [2] | [3] | [4] | [9] | [5] | [6] | [7] | [8]

ClC1C(Cl)C(Cl)C(Cl)C(Cl)C1Cl (stereo unspecified)
active: [2] 20 µM
inactive: [2] | [3] | [4] | [9] | [5] | [6] | [7] | [8]

O=S(=O)(O)C(F)(F)C(F)(F)C(F)(F)C(F)(F)C(F)(F)C(F)(F)C(F)(F)C(F)(F)F
inactive: [2] | [3] | [4] | [5] | [6] | [7] | [8]
active: [2] 30.1 µM and 31.6 µM and 31.3 µM | [3] 16.8 µM | [7] 9.09 µM and 1.92 µM and 7.33 µM
